From the supplement of paper PMC10849652
Targets with a hit are over-represented here; the source holds about 8,800 in all. About 0.5% of all pairs of compound and target were hits.

Key:
Test in all cases: log2 fold change, soluble protein after heating vs DMSO (PISA); higher = thermal stabilisation; K562 lysate, 10 uM; active = over 0.2 and 3.5 SD of the protein, either way, in both replicates (recomputed)
nilotinib = compound: Cc1cn(-c2cc(NC(=O)c3ccc(C)c(Nc4nccc(-c5cccnc5)n4)c3)cc(C(F)(F)F)c2)cn1 [nilotinib]
Method in brief: (§1)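 Log-two fold change in thermal stability relative to solvent controls is reported from duplicates. For each sample, crude K562 extract from dounce-homogenised pellets in PBS pH 7.4 with 1 mM MgCl2, at 1 mg/mL protein, was treated with 10 μM compound for 30 min. Aliquots heated for 3 min across 48°C-58°C were pooled, brought to 0.5% NP-40 at 4°C and cleared at 21,000xg for 90 min. The supernatant was quantified by TMTpro 16plex LC-MS/MS with channel sums equalised.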

[1] = compound: Cc1nc(Nc2n[nH]c3c2CN(C(=O)N[C@H](CN(C)C)c2ccccc2)C3(C)C)c2sccc2n1
Method in brief: as §1

dasatinib = compound: Cc1nc(Nc2ncc(C(=O)Nc3c(C)cccc3Cl)s2)cc(N2CCN(CCO)CC2)n1 [dasatinib]
Method in brief: as §1

[2] = compound: Cc1ncc(-c2ccnc(Nc3ccc(S(C)(=O)=O)cc3)n2)n1C(C)C
Method in brief: as §1

[3] = compound: Cn1cc(-c2ccc3c(c2)CCN3C(=O)Cc2cccc(C(F)(F)F)c2)c2c(N)ncnc21
Method in brief: as §1

quisinostat = compound: Cn1cc(CNCC2CCN(c3ncc(C(=O)NO)cn3)CC2)c2ccccc21 [quisinostat]
Method in brief: as §1

tipifarnib = compound: Cn1cncc1[C@@](N)(c1ccc(Cl)cc1)c1ccc2c(c1)c(-c1cccc(Cl)c1)cc(=O)n2C [tipifarnib]
Method in brief: as §1

[4] = compound: NC(=O)Nc1cc(-c2cccc(F)c2)sc1C(=O)N[C@H]1CCCNC1
Method in brief: as §1

[5] = compound: NC(=O)c1cnc(N[C@@H]2CCCC[C@@H]2N)nc1Nc1cccc(-n2nccn2)c1
Method in brief: as §1

[6] = compound: NC1(c2ccc(-c3nc4ccn5c(=O)[nH]nc5c4cc3-c3ccccc3)cc2)CCC1
Method in brief: as §1

Measured: log2 fold change

EPS8L2 (UniProt Q9H6S3)
inactive: nilotinib -0.011 | [1] 0.05 | dasatinib 0.051 | [2] -0.121 | [3] 0.053 | quisinostat 0.013 | tipifarnib 0.013 | [4] 0.058 | [5] -0.01 | [6] 0.013

GCLM (UniProt P48507)
Sequence of UniProt P48507 (P48507 whole entry, looked up): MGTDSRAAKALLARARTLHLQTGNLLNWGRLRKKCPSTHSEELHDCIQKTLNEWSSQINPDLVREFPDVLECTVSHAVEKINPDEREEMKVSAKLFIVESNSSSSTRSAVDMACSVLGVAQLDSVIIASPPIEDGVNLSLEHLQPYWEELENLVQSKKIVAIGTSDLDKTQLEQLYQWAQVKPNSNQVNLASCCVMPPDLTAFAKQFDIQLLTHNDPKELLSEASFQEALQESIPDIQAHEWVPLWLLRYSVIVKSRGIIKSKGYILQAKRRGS
inactive: nilotinib -0.03 | [1] 0.016 | dasatinib -0.033 | [2] 0.013 | [3] 0.027 | quisinostat 0.016 | tipifarnib 0.007 | [4] 0 | [5] -0.005 | [6] -0.005

DVL2 (UniProt O14641)
inactive: nilotinib -0.03 | [1] -0.003 | dasatinib -0.114 | [2] 0.027 | [3] -0.063 | quisinostat -0.13 | tipifarnib -0.027 | [4] 0.102 | [5] 0.236 | [6] -0.097

FADS1, A0A0A0MR51
inactive: nilotinib 0.065 | [1] -0.078 | dasatinib 0.04 | [2] 0.02 | [3] 0.079 | quisinostat 0.004 | tipifarnib 0.069 | [4] 0.008 | [5] -0.114 | [6] 0.022

FANCI (UniProt Q9NVI1)
inactive: nilotinib -0.022 | [1] -0.011 | dasatinib -0.069 | [2] 0.028 | [3] 0.049 | quisinostat -0.065 | tipifarnib 0.01 | [4] 0.061 | [5] 0.027 | [6] -0.027

ELF2 (UniProt Q15723)
Sequence of UniProt Q15723 (Q15723 whole entry, looked up): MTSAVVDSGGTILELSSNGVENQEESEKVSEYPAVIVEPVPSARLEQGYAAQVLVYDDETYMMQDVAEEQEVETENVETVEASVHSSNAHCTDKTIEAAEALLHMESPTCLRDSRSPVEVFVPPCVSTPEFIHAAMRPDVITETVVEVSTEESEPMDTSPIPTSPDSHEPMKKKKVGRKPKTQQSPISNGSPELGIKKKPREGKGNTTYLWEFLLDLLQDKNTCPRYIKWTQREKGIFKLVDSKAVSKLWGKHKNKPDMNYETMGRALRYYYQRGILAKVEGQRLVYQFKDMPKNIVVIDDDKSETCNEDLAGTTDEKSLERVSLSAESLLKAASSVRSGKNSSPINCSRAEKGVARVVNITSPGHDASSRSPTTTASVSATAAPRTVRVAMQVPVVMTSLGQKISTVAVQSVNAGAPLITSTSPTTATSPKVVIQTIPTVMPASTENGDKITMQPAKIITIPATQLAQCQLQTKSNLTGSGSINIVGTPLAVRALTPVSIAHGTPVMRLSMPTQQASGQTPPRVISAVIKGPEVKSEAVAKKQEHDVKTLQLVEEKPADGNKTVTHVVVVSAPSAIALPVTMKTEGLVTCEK
inactive: nilotinib 0.032 | [1] -0.007 | dasatinib -0.105 | [2] 0.065 | [3] 0.068 | quisinostat 0.026 | tipifarnib -0.043 | [4] -0.035 | [5] -0.02 | [6] 0.032

FNTB (UniProt P49356)
inactive: nilotinib -0.005 | [1] 0.016 | dasatinib 0.018 | [2] -0.04 | [3] -0.022 | quisinostat -0.002 | [4] 0.003 | [5] -0.011 | [6] -0.027
active: tipifarnib 0.239

GIGYF2 (UniProt Q6Y7W6)
inactive: nilotinib 0.004 | [1] -0.03 | dasatinib 0.006 | [2] 0.007 | [3] 0.024 | quisinostat -0.011 | tipifarnib -0.09 | [4] 0.026 | [5] 0.007 | [6] -0.04

ESRRA (UniProt P11474)
Sequence of UniProt P11474 (P11474 whole entry, looked up): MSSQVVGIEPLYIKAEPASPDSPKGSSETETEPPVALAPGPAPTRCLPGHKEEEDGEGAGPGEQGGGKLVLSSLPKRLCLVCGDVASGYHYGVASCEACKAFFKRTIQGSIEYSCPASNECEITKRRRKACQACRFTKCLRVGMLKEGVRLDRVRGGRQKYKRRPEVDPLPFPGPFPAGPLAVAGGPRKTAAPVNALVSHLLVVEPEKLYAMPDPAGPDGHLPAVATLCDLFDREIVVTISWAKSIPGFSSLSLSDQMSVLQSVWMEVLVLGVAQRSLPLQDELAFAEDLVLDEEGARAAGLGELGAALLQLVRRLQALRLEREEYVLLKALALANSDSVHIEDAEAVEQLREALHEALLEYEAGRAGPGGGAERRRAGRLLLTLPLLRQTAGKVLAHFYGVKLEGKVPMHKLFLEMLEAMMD
inactive: nilotinib -0.121 | [1] 0.016 | dasatinib 0.061 | [2] 0.035 | [3] -0.096 | quisinostat -0.038 | tipifarnib 0.008 | [4] 0.158 | [5] -0.016 | [6] 0.016

FUBP3 (UniProt Q96I24)
inactive: nilotinib -0.201 | [1] -0.016 | dasatinib -0.094 | [2] 0.012 | [3] 0.01 | quisinostat -0.029 | tipifarnib -0.009 | [4] 0.043 | [5] -0.005 | [6] 0.032

EHD2 (UniProt Q9NZN4)
inactive: nilotinib 0.007 | [1] -0.02 | dasatinib -0.018 | [2] 0.019 | [3] -0.084 | quisinostat -0.074 | tipifarnib -0.047 | [4] 0.09 | [5] 0.029 | [6] -0.042

ENY2 (UniProt Q9NPA8)
Sequence of UniProt Q9NPA8 (Q9NPA8 whole entry, looked up): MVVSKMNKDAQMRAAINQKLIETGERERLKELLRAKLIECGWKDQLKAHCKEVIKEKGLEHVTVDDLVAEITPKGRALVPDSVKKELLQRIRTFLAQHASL
inactive: nilotinib -0.054 | [1] -0.002 | dasatinib 0.045 | [2] 0.007 | [3] 0.033 | quisinostat -0.03 | tipifarnib 0.085 | [4] -0.03 | [5] -0.022 | [6] -0.007

FREM2 (UniProt Q5SZK8)
inactive: nilotinib -0.108 | [1] 0.041 | dasatinib -0.071 | [2] -0.113 | [3] -0.014 | quisinostat -0.223 | tipifarnib -0.168 | [4] 0.048 | [5] 0.059 | [6] 0.04

DSN1 (UniProt Q9H410)
inactive: nilotinib -0.006 | [1] 0.023 | dasatinib -0.022 | [2] 0.001 | [3] 0.011 | quisinostat -0.015 | tipifarnib -0.015 | [4] 0.05 | [5] 0.014 | [6] 0.031

FBXO22 (UniProt Q8NEZ5)
inactive: nilotinib 0.005 | [1] 0.021 | dasatinib -0.028 | [2] -0.036 | [3] 0.025 | quisinostat -0.047 | tipifarnib 0.034 | [4] 0.012 | [5] -0.007 | [6] -0.016

FLAD1 (UniProt Q8NFF5)
Sequence of UniProt Q8NFF5 (Q8NFF5 whole entry, looked up): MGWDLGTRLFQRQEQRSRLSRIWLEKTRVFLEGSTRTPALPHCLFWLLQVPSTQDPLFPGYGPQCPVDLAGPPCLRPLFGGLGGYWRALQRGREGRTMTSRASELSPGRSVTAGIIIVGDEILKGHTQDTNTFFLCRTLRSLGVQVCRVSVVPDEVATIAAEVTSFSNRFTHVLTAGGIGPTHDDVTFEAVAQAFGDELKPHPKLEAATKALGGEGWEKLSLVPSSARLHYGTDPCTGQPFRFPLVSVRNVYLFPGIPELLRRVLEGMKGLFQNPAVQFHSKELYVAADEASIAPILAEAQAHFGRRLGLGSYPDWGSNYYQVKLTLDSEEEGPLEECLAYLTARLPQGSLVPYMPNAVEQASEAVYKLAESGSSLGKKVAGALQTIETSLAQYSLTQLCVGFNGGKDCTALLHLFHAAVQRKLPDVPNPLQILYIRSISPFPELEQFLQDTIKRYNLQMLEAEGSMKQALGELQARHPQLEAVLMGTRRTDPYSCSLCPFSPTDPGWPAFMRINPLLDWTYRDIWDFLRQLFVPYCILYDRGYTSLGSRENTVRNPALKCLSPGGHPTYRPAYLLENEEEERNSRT
inactive: nilotinib 0.051 | [1] -0.026 | dasatinib 0.002 | [2] 0.024 | [3] 0.019 | quisinostat -0.129 | tipifarnib 0 | [4] 0.03 | [5] 0.017 | [6] -0.026

EGLN1 (UniProt Q9GZT9)
Sequence of UniProt Q9GZT9 (Q9GZT9 whole entry, looked up): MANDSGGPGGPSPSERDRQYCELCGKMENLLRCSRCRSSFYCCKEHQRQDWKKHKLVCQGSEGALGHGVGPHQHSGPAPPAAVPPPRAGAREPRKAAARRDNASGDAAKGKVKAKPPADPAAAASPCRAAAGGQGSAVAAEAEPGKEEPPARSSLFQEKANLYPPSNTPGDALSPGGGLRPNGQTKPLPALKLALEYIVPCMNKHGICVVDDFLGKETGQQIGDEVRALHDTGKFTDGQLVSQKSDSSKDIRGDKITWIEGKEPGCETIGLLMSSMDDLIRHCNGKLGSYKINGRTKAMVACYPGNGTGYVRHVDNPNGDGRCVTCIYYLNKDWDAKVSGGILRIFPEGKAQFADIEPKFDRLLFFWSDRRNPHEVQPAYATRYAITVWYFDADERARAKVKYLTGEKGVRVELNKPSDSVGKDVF
inactive: nilotinib 0.006 | [1] 0.007 | dasatinib -0.045 | [2] -0.066 | [3] 0.03 | quisinostat -0.048 | tipifarnib -0.05 | [4] 0.044 | [5] 0.039 | [6] 0.006

FMNL1 isoform 3 (UniProt O95466)
Sequence of UniProt O95466 (O95466 whole entry, looked up): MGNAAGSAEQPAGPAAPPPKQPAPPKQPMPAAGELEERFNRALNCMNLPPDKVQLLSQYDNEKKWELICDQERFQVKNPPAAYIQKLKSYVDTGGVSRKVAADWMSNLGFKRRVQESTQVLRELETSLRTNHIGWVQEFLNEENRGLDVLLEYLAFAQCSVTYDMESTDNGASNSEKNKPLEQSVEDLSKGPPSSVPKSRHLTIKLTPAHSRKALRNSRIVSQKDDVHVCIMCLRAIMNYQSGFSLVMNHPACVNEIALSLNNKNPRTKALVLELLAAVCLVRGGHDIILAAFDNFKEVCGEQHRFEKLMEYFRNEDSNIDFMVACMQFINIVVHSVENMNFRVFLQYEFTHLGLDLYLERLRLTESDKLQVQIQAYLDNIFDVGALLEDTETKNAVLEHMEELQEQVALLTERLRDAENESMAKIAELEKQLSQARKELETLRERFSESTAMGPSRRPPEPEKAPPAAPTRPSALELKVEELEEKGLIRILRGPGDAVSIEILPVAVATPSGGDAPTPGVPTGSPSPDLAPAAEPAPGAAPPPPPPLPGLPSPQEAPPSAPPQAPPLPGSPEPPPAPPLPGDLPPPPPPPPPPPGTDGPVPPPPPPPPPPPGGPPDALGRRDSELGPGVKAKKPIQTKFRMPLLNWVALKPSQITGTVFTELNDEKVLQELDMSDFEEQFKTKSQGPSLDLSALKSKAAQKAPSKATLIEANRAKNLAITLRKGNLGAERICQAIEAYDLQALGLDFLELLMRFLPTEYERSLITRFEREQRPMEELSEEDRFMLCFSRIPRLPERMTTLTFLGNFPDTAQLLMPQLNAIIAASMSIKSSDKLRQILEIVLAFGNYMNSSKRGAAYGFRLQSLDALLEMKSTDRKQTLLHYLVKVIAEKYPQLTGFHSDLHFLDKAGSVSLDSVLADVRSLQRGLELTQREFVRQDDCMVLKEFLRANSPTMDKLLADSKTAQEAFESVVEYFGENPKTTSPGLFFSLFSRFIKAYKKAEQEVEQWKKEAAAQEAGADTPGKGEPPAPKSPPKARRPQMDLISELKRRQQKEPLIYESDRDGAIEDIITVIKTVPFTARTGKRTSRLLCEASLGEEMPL
inactive: nilotinib -0.174 | [1] -0.043 | dasatinib -0.13 | [2] -0.135 | [3] 0.009 | quisinostat -0.047 | tipifarnib -0.038 | [4] -0.051 | [5] 0.012 | [6] -0.042

ENSA isoform 3 (UniProt O43768)
inactive: nilotinib -0.022 | [1] -0.011 | dasatinib 0.07 | [2] 0.013 | [3] -0.002 | quisinostat 0.051 | tipifarnib -0.002 | [4] -0.025 | [5] -0.029 | [6] 0.021

EMP3 (UniProt P54852)
inactive: nilotinib 0.007 | [1] 0.094 | dasatinib -0.046 | [2] 0.02 | [3] -0.046 | quisinostat -0.144 | tipifarnib 0.031 | [4] 0.013 | [5] -0.035 | [6] -0.008

EDARADD (UniProt Q8WWZ3)
Sequence of UniProt Q8WWZ3 (Q8WWZ3 whole entry, looked up): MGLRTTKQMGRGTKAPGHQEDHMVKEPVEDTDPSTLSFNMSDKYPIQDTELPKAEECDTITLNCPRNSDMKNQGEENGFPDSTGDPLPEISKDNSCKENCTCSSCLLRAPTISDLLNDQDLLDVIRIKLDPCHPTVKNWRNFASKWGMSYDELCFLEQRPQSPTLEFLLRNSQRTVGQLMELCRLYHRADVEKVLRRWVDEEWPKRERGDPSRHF
inactive: nilotinib 0.076 | [1] -0.036 | dasatinib -0.004 | [2] 0.008 | [3] 0.023 | quisinostat 0.07 | tipifarnib 0.065 | [4] -0.05 | [5] -0.032 | [6] 0.019

FAM114A2 (UniProt Q9NRY5)
inactive: nilotinib 0.152 | [1] 0.053 | dasatinib -0.028 | [2] 0.031 | [3] 0.002 | quisinostat 0.02 | tipifarnib -0.231 | [4] 0 | [5] 0.009 | [6] -0.071

GABPB1 (UniProt Q06547)
inactive: nilotinib -0.008 | [1] 0.012 | dasatinib -0.051 | [2] -0.023 | [3] 0.05 | quisinostat -0.036 | tipifarnib 0.007 | [4] 0.031 | [5] 0.05 | [6] 0.033

DTWD1 (UniProt Q8N5C7)
Sequence of UniProt Q8N5C7 (Q8N5C7 whole entry, looked up): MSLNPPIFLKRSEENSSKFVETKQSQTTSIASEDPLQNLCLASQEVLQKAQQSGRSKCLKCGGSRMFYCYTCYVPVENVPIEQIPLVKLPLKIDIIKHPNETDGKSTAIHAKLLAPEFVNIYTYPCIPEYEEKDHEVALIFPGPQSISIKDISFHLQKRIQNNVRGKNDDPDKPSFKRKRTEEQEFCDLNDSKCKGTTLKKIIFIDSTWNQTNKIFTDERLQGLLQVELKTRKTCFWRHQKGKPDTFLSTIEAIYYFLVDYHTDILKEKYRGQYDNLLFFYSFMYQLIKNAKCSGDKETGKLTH
inactive: nilotinib 0.007 | [1] -0.039 | dasatinib -0.034 | [2] 0.01 | [3] -0.02 | quisinostat -0.067 | tipifarnib -0.007 | [4] 0.002 | [5] -0.008 | [6] 0.049

FASTKD5 (UniProt Q7L8L6)
inactive: nilotinib -0.072 | [1] 0.032 | dasatinib -0.006 | [2] 0.113 | [3] -0.027 | quisinostat -0.053 | tipifarnib 0.003 | [4] 0.004 | [5] 0.054 | [6] 0.013

ESPL1 (UniProt Q14674)
inactive: nilotinib -0.013 | [1] 0.006 | dasatinib 0.044 | [2] 0.054 | [3] 0.02 | quisinostat 0.066 | tipifarnib -0.024 | [4] 0.021 | [5] -0.014 | [6] -0.055

ECH1 (UniProt Q13011)
inactive: nilotinib -0.008 | [1] -0.019 | dasatinib 0.195 | [2] -0.003 | [3] 0.02 | quisinostat -0.008 | tipifarnib 0.022 | [4] 0.001 | [5] -0.022 | [6] 0.193

FOXK1 (UniProt P85037)
Sequence of UniProt P85037 (P85037 whole entry, looked up): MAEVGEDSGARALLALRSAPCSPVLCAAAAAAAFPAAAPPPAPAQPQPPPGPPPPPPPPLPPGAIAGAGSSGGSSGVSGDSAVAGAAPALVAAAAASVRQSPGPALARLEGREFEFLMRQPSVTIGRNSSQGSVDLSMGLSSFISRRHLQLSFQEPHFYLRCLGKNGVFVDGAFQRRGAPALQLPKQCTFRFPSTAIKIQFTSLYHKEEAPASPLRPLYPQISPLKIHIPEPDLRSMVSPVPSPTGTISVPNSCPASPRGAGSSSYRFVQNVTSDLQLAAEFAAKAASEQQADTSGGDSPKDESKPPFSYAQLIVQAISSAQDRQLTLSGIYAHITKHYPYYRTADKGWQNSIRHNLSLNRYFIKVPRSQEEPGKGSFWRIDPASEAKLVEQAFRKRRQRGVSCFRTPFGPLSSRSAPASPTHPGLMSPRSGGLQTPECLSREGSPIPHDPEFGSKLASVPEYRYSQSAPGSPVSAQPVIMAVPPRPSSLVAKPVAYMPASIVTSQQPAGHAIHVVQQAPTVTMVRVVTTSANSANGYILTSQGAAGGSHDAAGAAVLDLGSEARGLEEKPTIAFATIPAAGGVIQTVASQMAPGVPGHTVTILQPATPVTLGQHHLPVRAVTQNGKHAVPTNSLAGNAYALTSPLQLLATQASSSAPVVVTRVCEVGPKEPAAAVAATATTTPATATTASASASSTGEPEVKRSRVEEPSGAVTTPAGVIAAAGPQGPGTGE
inactive: nilotinib -0.006 | [1] -0.014 | dasatinib -0.065 | [2] -0.038 | [3] 0.004 | quisinostat -0.031 | tipifarnib -0.042 | [4] -0.002 | [5] -0.011 | [6] 0.007

FKBP1A (UniProt P62942)
Sequence of UniProt P62942 (P62942 whole entry, looked up): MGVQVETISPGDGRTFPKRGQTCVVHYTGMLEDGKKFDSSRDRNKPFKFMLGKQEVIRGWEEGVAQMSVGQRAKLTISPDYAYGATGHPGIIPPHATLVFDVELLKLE
inactive: nilotinib 0.023 | [1] 0.002 | dasatinib -0.005 | [2] 0.081 | [3] -0.103 | quisinostat 0.012 | tipifarnib 0.038 | [4] -0.005 | [5] 0.002 | [6] -0.039
